By inhibition is commonly meant the change of the read-out against control, counted positive when it falls.

Values joined by “and” are separate entries in the source; they are usually repeats but may differ in a detail not shown here. Equal values may be shown once.

The text below walks through data of ChEMBL document CHEMBL1961873, “Compounds: GSK PKIS; Assays: Nanosyn kinase panel” (2012).

Test [1] deals with Tyrosine-protein kinase receptor UFO (Homo sapiens) (UniProt P30530). The settings on record: at 1 µM.
Tyrosine-protein kinase receptor UFO (Homo sapiens), sequence (P30530 whole entry): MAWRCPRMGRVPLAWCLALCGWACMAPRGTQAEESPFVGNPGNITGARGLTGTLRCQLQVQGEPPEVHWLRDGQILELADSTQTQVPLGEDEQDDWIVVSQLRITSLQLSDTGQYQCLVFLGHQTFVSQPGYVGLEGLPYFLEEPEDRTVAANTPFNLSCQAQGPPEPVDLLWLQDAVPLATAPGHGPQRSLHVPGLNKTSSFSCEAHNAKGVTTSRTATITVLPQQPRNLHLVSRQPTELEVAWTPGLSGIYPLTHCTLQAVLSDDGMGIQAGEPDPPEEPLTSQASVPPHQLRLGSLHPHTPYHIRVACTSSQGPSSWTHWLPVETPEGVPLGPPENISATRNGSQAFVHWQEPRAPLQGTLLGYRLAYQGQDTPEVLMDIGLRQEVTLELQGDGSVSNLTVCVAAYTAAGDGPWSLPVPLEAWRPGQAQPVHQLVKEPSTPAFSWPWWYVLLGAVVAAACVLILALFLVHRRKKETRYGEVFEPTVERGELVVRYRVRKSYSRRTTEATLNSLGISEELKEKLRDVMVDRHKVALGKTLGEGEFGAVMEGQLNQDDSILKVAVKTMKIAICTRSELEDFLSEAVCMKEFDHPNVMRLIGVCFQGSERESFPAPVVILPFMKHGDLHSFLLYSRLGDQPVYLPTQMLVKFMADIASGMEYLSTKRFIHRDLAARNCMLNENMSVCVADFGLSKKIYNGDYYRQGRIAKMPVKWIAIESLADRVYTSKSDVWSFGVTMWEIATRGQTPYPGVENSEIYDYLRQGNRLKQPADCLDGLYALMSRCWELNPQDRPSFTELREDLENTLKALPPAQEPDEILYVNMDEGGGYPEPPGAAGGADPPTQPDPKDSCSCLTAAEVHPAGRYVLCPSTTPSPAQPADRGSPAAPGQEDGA
Test [2] has as its target Tyrosine-protein kinase Blk (Homo sapiens) (UniProt P51451). The settings on record: at 0.1 µM.
The target is the same in test [3]. The settings on record: at 1 µM.
For test [4], the target named is T1, Cytoplasmic tyrosine-protein kinase BMX (Homo sapiens) (UniProt P51813).
T1 sequence (whole entry): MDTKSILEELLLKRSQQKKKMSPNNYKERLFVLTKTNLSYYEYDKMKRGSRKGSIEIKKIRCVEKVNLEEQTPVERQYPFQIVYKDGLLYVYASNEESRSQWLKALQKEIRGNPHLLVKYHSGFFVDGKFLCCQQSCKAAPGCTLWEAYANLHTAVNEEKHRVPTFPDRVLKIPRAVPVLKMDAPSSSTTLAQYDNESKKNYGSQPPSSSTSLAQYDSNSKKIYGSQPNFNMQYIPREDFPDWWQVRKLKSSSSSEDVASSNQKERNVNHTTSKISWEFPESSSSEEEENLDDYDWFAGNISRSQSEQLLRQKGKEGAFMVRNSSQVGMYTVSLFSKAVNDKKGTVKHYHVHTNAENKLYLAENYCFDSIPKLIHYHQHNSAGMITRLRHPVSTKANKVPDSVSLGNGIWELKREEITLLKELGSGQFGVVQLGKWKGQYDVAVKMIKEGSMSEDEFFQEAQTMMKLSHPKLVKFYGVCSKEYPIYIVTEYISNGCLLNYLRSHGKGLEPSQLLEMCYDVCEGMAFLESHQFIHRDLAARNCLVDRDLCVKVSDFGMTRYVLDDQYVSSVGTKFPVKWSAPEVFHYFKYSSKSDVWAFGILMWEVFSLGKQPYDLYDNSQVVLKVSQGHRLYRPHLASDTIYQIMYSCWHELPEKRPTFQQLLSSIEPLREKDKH
The settings on record: at 0.1 µM.

For test [5], the target named is T1, Cytoplasmic tyrosine-protein kinase BMX (Homo sapiens). The settings on record: at 1 µM.
Test [6] has as its target Protein-tyrosine kinase 6 (Homo sapiens) (UniProt Q13882). The settings on record: at 0.1 µM.
The target is the same in test [7]. The settings on record: at 1 µM.
The target of test [8] is Tyrosine-protein kinase BTK (Homo sapiens) (UniProt Q06187). The settings on record: at 0.1 µM.
Tyrosine-protein kinase BTK (Homo sapiens), sequence (Q06187 whole entry): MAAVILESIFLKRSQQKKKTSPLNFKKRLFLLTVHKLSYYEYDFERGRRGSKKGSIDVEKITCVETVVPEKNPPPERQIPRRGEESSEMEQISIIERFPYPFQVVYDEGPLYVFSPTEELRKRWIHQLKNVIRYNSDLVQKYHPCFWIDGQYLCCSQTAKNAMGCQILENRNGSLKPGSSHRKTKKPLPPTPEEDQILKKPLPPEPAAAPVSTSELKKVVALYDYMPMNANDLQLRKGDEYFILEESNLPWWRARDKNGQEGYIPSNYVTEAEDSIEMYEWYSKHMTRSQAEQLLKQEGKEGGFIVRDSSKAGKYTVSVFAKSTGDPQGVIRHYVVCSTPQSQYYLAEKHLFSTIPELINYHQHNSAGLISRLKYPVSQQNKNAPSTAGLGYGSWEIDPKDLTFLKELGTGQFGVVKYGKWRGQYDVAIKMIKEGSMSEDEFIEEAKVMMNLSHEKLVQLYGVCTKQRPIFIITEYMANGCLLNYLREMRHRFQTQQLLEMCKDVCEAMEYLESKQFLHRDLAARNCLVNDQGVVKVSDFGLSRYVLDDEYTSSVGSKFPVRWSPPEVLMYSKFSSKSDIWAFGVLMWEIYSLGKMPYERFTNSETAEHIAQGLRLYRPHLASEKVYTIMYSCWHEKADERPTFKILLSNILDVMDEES
Test [9] shares this target. The settings on record: at 1 µM.
In test [10] the target is Tyrosine-protein kinase CSK (Homo sapiens) (UniProt P41240). The settings on record: at 0.1 µM.
Test [11] shares this target. The settings on record: at 1 µM.
Test [12] concerns the target T2, Discoidin domain-containing receptor 2 (Homo sapiens) (UniProt Q16832).
T2 sequence (whole entry): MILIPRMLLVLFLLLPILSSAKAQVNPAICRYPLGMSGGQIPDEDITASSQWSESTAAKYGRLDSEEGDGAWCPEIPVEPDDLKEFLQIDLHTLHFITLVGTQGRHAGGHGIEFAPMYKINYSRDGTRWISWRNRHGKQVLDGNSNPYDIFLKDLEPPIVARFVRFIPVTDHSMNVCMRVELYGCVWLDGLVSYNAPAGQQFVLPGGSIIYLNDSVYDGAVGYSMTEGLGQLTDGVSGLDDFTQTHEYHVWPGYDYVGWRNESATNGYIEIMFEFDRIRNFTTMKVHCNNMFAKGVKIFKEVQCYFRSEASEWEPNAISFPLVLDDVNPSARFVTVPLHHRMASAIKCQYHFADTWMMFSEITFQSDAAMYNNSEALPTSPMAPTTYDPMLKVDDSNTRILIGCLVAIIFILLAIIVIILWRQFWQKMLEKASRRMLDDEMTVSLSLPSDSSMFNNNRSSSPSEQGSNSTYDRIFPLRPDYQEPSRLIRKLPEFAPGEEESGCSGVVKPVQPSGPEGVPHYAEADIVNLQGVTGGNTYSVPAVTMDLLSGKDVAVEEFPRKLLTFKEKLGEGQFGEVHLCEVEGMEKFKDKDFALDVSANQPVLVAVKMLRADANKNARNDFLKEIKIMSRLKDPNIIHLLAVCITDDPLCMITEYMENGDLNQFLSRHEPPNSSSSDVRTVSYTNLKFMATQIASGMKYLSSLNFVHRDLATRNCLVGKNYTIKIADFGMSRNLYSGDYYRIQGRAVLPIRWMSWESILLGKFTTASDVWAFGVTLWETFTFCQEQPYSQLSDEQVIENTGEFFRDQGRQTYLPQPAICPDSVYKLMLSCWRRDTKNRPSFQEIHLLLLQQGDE
The settings on record: at 0.1 µM.

Test [13] has as its target T2, Discoidin domain-containing receptor 2 (Homo sapiens). The settings on record: at 1 µM.
In test [14] the target is Epidermal growth factor receptor (Homo sapiens) (UniProt P00533). The settings on record: at 0.1 µM.
Epidermal growth factor receptor (Homo sapiens), sequence (P00533 whole entry): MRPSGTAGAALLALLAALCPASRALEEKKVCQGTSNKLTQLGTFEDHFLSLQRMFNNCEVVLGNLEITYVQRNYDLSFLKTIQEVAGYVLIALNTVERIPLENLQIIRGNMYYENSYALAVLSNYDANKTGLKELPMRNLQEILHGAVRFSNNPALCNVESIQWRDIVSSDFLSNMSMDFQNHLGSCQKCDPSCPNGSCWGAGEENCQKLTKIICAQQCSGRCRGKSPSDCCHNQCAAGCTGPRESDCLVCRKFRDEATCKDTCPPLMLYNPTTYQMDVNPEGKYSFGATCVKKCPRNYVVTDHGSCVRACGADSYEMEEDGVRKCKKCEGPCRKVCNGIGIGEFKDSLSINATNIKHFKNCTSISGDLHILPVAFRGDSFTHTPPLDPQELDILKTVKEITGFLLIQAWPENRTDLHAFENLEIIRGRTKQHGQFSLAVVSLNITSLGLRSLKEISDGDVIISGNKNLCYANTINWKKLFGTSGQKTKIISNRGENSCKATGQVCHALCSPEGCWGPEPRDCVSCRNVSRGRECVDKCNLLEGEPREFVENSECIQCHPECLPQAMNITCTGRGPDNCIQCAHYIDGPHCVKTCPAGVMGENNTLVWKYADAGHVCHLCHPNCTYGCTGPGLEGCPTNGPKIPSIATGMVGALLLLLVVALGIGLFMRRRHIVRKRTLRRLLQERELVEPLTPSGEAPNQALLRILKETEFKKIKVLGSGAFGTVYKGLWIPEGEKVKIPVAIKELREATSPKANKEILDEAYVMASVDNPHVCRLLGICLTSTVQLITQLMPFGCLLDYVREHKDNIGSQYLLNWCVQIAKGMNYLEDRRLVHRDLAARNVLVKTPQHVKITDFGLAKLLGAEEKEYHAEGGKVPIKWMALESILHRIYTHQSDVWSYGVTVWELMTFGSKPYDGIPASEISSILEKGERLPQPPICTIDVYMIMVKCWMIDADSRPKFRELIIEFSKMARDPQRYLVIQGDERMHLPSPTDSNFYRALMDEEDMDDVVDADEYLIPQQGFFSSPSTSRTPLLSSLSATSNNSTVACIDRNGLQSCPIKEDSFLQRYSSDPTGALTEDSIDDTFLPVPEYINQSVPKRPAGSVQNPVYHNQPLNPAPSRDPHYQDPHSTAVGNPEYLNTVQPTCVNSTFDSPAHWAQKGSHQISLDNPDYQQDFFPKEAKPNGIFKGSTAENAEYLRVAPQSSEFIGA
Test [15] has the same target. The settings on record: at 1 µM.
For test [16], the system named is Epidermal growth factor receptor (Homo sapiens), P00533 [L858R]. The settings on record: at 0.1 µM.
Epidermal growth factor receptor (Homo sapiens), P00533 [L858R], sequence (P00533 whole entry L858R): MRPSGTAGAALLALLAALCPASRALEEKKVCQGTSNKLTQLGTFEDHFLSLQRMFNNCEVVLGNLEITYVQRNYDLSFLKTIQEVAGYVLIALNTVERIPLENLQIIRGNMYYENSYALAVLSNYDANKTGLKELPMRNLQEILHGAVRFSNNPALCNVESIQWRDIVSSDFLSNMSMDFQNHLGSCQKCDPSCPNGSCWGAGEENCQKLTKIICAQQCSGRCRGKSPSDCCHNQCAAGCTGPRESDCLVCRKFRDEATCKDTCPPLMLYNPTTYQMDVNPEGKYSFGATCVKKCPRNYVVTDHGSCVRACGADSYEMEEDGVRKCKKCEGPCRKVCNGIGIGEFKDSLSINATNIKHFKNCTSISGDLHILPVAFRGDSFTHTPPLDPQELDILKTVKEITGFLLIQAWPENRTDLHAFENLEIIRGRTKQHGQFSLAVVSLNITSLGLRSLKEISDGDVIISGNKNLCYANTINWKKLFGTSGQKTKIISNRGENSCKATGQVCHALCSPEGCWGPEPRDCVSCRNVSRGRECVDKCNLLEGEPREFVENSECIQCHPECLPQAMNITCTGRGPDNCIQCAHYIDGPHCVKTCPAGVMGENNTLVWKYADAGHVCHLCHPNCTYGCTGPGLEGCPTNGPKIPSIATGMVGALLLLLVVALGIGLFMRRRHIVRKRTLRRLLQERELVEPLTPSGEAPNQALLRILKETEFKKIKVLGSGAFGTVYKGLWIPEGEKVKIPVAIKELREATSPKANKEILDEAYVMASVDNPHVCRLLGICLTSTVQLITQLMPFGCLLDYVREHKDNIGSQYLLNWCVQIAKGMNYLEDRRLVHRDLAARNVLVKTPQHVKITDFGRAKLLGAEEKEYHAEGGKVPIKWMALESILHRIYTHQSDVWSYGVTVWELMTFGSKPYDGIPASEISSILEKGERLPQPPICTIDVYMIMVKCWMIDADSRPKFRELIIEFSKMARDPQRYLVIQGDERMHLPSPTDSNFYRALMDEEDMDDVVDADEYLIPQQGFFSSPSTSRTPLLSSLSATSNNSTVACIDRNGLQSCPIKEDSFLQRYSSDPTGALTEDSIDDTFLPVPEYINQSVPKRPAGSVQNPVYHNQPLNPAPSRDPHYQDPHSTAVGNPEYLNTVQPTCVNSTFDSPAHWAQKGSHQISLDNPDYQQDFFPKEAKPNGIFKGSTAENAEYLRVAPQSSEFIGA
For test [17] the test system is unchanged. The settings on record: at 1 µM.
The subject of test [18] is Epidermal growth factor receptor (Homo sapiens), P00533 [L861Q]. The settings on record: at 0.1 µM.
The test system is the same in test [19]. The settings on record: at 1 µM.
Test [20] relates to Epidermal growth factor receptor (Homo sapiens), P00533 [T790M]. The settings on record: at 0.1 µM.

Tyrosine-protein kinase Blk (Homo sapiens), sequence (P51451 2-505 limits assumed): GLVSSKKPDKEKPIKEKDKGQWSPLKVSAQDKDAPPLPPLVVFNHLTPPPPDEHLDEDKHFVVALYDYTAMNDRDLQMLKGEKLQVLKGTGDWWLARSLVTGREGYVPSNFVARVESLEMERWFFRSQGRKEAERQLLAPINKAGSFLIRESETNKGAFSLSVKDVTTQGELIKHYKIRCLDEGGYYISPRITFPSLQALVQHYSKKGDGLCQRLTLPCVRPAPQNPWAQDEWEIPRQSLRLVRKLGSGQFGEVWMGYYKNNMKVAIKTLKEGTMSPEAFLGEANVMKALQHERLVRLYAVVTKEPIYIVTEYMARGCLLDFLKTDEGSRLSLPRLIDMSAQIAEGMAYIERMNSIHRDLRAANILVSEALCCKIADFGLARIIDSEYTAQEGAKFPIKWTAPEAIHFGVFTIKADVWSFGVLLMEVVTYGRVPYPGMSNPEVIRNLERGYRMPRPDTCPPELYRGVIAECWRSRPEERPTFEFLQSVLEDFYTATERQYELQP
Protein-tyrosine kinase 6 (Homo sapiens), sequence (Q13882 whole entry, looked up): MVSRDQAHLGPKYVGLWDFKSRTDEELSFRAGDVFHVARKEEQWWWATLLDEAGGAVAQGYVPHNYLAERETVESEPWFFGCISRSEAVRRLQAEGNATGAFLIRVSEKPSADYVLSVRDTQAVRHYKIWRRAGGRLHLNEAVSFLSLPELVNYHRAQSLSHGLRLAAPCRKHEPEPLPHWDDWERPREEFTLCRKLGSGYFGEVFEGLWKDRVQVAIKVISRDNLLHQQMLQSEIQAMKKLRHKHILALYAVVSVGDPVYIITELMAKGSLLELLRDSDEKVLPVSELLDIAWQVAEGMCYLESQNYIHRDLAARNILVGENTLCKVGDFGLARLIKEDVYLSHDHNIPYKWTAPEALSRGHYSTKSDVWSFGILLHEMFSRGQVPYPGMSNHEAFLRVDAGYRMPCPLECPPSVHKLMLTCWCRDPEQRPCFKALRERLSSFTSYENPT

In the case of `Nc1nonc1-c1nc2cnccc2n1C1CC1`, the inhibition in test [1] is 0.16% and -1.32%; in [2] it was 2.66% and -2.38%; in [3], 4.59% and -2.3%; in [4], 6.52% and -2.61%; in test [5], 4.75% and 2.31%; in test [6], 5.31% and 2.92%. The inhibition in test [7] is 3.69% and 2.66%; in [8] it was 1.67% and -4.68%; in test [9], 1.98% and -4.91%; in test [10] it was 3.81% and 3.48%; in [11] it was 2.08% and 1.45%; in test [12], 1.46% and 1.25%. The inhibition in test [13] is 2.24% and 0.96%; in [14], 1.3% and -3.46%; in [15] it was 4.4% and -3.77%; in test [16], 1.41% and 2.54%; in [17], 0.67% and 3.32%; in [18], 4% and 2.76%. For the same molecule, the inhibition is -0.36% and -1.27% in test [19]; 1.58% and 0.88% in test [20].

Take `COc1cc(N2CCN(C(C)C)CC2)ccc1Nc1nc(Nc2cccc3ncccc23)c2cc[nH]c2n1`: the inhibition in [1] is 5.43%; in [2], 0.1%; in [3], 2.64%; in test [4], 5.26%; in [5], -0.89%; in [6], -1.05%. The inhibition in [7] was -2.93%; in test [8] it was -0.29%; in test [9], -0.05%; in [10], -1.28%; in test [11] it was -2.41%; in test [12], 4.81%. For the same molecule, the inhibition in test [13] is 8.24%; in test [14] it was 1.36%; in [15], 2.64%; in test [16], -1.25%; in test [17], 3.3%; in test [18], -0.92%. Besides, the inhibition in test [19] was 0.99%; in test [20], -1.02%.

As for `CCn1c(-c2nonc2N)nc2cncc(C(=O)NCCNC)c21`, the inhibition in test [1] is -6.19%; in test [2] it was 3.13%; in test [3], 5.42%; in [4], 3.81%; in [5], 5.15%; in test [6] it was 2.42%. Moreover, the inhibition in test [7] was 5.45%; in test [8], -1.55%; in test [9] it was 0.11%; in test [10], 3.43%; in test [11] it was 4.95%; in test [12], 1.54%. Besides, the inhibition in [13] amounted to 2.38%; in [14], 0.28%; in test [15], 5.41%; in test [16], 4.66%; in test [17], 6.79%; in [18], 4.01%. The inhibition in [19] worked out at 2.21%; in [20] it was 2.41%.

Turning to `COc1cc(N2CCN(C(C)C)CC2)ccc1Nc1nc(Nc2cccc(F)c2C(=O)O)c2cc[nH]c2n1`, the inhibition in test [1] came to 37.3%; in [2], 2.92%; in [3], 4.31%; in test [4] it was 2.19%; in [5], 4.13%; in [6], 4.63%. Moreover, the inhibition in [7] was 8.17%; in [8], -0.37%; in test [9], 0.06%; in [10], 5.06%; in test [11] it was 7.02%; in test [12], 1.68%. Besides, the inhibition in [13] is 1.98%; in [14], 0.15%; in [15] it was 3.33%; in test [16], 4.84%; in test [17] it was 12.6%; in [18], 4.97%. Further, the values for the inhibition in [19] and in test [20] were 5.54% and 6.09%, respectively.

Take `CN1CCC(n2cnc(-c3ccc(F)cc3)c2-c2ccnc(NCCO)n2)CC1`: the inhibition in test [1] was -5.39%; in test [2], 3.74%; in [3], 2.11%; in test [4] it was -6.22%; in [5], 4.95%; in [6], 3.29%. For the same molecule, the inhibition in test [7] was 6.89%; in [8] it was 0.96%; in [9] it was 0.09%; in [10] it was 7.33%; in test [11], 8.66%; in [12], 2.1%. In addition, the inhibition in test [13] is 3.08%; in test [14], 0.6%; in [15] it was 6.58%; in test [16], 0.99%; in test [17], 11%; in test [18] it was 4.45%. Also, the inhibition in [19] stood at 5.89%; in test [20], 3.52%.

Take `CS(=O)(=O)Nc1ccc(-c2ccc3c(NC(=O)C4CC4)n[nH]c3c2)cc1`: the inhibition was 0.24% in test [1]; 2.19% in test [2]; 9.5% in test [3]; -5.43% in test [4]; 4.64% in [5]; 1.77% in [6]. Also, the inhibition in [7] is 2.53%; in test [8], 1%; in [9], 1.7%; in test [10], 3.59%; in [11] it was 0.41%; in test [12], 1.42%. The inhibition in test [13] was 0.51%; in test [14] it was -0.2%; in [15] it was 2.27%; in test [16], 2.52%; in test [17], -0.4%; in [18], 2.28%. In addition, the figures for the inhibition in test [19] and in test [20] were -2.37% and 2.21%, respectively.
